RTF Ca sens inh: cardiac RTF calcium desensitization | P19429+P45379 | hit rate 0.12% among 340,000 | IANBD-labeled cardiac RTF, Ca2+ fluorescence | inhibition, % at 7.15 µM;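 active = inhibition above the mean inhibition of all tested compounds plus 3 SD, cut at about 17% in these data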;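 also: assay run at fixed EC70 calcium of 1.6 mM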
CRFR2-BP ag: CRF-BP/CRF-R2 complex agonism | activation, % at 13.2 µM | HEK293 CRF-R2/CRF-BP, calcium dye fluorescence (FLIPR); percent of saturating CRF peptide response | hit rate 0.46% among 350,000;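 active = activation of at least 50%, plus an integration ratio under a set limit after plate pattern correction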;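 also: plate controls were neutral control wells without compound for no effect and CRF at EC100 for full effect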
CRFR2-BP antag: antagonists of CRF-binding protein/CRF-R2 receptor complex; HEK293 CRF-R2/CRF-BP, CRF-induced calcium fluorescence; inhibition, % at 11.8 µM; hit rate 0.59% among 350,000; AID 588475;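 active = inhibition of the ligand-induced calcium signal above about 50% at the single tested concentration, limit read from the data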
cardiac RTF act: increases calcium sensitivity of human cardiac regulated thin filaments | IANBD-labeled TnC RTF fluorescence at EC20 calcium; 0% EC20 calcium, 100% full calcium | activation, % at 7.2 µM | hit rate 0.24% among 340,000 | AID 493008;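 active = activation above the mean over all tested compounds plus 3 SD, cut at about 30% in these data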;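 also: rise in fluorescence read as greater calcium sensitivity of cardiac thin filaments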
IDE cell inh: inhibits human insulin-degrading enzyme in HEK cells | inhibition, % at 5.59 µM | P14735 | FAbetaB cleavage, fluorescence polarization | hit rate 0.41% among 320,000;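 active = percent inhibition above the average of all tested compounds plus 3 SD, set per screening campaign, cut at about 16% in these data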;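 also: IDE supplied by intact live HEK cells; FP after avidin binding of uncleaved biotin substrate so inhibition keeps polarization high; 0% = DMSO wells and 100% = 60 µM reference IDE inhibitor Ii1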
Target sequence (P14735 whole entry, looked up): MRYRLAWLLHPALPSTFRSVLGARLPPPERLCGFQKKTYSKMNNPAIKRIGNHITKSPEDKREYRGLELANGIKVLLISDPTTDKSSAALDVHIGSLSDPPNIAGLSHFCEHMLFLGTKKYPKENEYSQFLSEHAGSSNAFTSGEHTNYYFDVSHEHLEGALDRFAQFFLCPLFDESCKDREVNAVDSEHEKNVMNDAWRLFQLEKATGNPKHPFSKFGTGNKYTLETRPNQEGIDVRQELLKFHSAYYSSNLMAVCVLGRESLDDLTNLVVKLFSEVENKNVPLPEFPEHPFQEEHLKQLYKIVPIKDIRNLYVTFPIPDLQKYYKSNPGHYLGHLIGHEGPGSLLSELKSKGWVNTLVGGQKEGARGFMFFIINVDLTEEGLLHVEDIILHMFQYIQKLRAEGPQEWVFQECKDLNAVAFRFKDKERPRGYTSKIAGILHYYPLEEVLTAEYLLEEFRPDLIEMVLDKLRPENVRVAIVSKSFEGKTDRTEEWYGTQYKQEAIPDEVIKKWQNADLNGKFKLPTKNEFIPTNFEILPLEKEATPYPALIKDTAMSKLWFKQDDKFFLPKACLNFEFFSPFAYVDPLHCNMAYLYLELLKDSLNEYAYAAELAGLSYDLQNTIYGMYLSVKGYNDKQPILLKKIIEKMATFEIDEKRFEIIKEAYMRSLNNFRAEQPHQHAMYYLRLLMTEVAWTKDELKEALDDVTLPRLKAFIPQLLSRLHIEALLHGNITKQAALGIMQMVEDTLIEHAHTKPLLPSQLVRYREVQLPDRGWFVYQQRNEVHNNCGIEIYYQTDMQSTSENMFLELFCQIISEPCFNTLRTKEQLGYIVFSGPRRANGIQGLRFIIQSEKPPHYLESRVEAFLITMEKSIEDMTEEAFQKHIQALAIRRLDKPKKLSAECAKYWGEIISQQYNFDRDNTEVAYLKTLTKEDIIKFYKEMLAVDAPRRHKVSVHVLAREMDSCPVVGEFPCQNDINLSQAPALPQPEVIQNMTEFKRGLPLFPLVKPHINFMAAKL
IDE act: boosts human insulin-degrading enzyme activity in HEK cells | P14735 | AID 493087 | activation, % at 5.96 µM | FAbeta-B cleavage, fluorescence polarization; 0% vehicle, 100% cell-free pure enzyme wells | hit rate 0.073% among 340,000;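 active = activation above the mean of all tested compounds plus 3 SD, set per screening campaign, cut at about 17% in these data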
IDE inh confirm: confirmation of human insulin-degrading enzyme inhibitors in cells. AID 435028. shares compounds with IDE cell inh. hit rate 51% among 1,200. HEK cells, FAbetaB cleavage, fluorescence polarization. inhibition, % at 5.59 µM;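 active = mean inhibition across triplicate wells above the cutoff set by the earlier primary insulin-degrading enzyme screen, cut at about 16% in these data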;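 also: 0% = DMSO wells and 100% = 60 µM reference IDE inhibitor Ii1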
HEK293 tox: kills HEK cells in IDE inhibitor counter-screen. hit rate 28% among 1,200. HEK293 cytotoxicity, ATP luminescence. AID 449730. shares compounds with IDE cell inh. inhibition, % at 5.59 µM; in the data active = inhibition above about 22%;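 also: 0% = vehicle wells and 100% = reference cytotoxic drug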
Active calls of the source: *; nt = no result shown. Most compounds without a hit are left out; they make up all but 1.5% or so of the library.

SMILES	RTF Ca sens inh	CRFR2-BP ag	CRFR2-BP antag	cardiac RTF act	IDE cell inh	IDE act	IDE inh confirm	HEK293 tox
COC(=O)/C(=N\OCc1ccc(C#N)cc1)c1c(C)nn(C)c1C	-4	0	-3	-1	4	-1	nt	nt
COc1ccc([C@H]2C[C@H](O)[C@@H](n3cc(-c4ccc(F)cc4)nn3)CN2Cc2cccs2)cc1	nt	-1	1	nt	nt	nt	nt	nt
COc1cccc(/C=C2\SC(=S)N(C(C(=O)O)c3ccccc3)C2=O)c1OC (centres undefined)	5	0	12	-2	-4	4	nt	nt
O=C(CCc1nc(-c2ccccc2)no1)NC1CCCCCC1	-3	-1	-3	8	-2	0	nt	nt
CCN(CC)c1ccc2cc(C#N)c(=O)oc2c1	nt	102*	-73	nt	13	nt	nt	nt
CC(OC(=O)/C(C#N)=C/c1ccc(N(C)C)cc1)C(=O)N(C)c1ccccc1 (centres undefined)	-32	nt	nt	30*	16*	-26	31*	12
CCOc1cc(/C=C2\SC(=S)N(NS(=O)(=O)c3ccccc3)C2=O)ccc1O	-8	7	12	1	39*	-36	109*	3
COc1cc(/C=C2\SC(=S)N(NC(=O)c3cccnc3)C2=O)ccc1O	-7	18	-1	7	114*	-130	159*	9
O=C(N/N=C/c1ccc(Cl)cc1Cl)c1cccc(N2CCCC2=O)c1	9	-2	11	-9	34*	-8	15	19
CC12CCC(=O)N1C(C(=O)NNC(=O)c1ccccc1)CS2 (centres undefined)	1	0	4	-1	-3	-5	nt	nt
CCOc1ccc(/C=C2\SC(=S)N(NS(=O)(=O)c3ccccc3)C2=O)cc1OC	7	-1	31	0	-4	7	nt	nt
CCN(CC)c1ccc(/C=N/NC(=O)c2cccc(S(=O)(=O)Nc3ccccc3OC)c2)c(O)c1	-14	34	-64	8	33*	-21	35*	100*
CN(CC1CCCO1)S(=O)(=O)c1ccc(C(=O)Nc2nnc(-c3ccccc3)o2)cc1 (centres undefined)	-4	-2	-11	3	4	-5	nt	nt
CCC(CO)[n+]1c(C)cc(/C=C2\Sc3ccccc3N2Cc2ccccc2)cc1C (centres undefined)	-23	77*	-103	40*	43*	-37	54*	100*
Cc1cc(C)c2[nH]c(C(=O)Nc3ccc4c(c3)OCO4)cc2c1	0	-1	29	6	-4	-6	nt	nt
NC(N)=N/N=C/c1ccc(Cl)cc1Cl	-7	2	-7	0	23*	-8	4	25*
CCOC(=O)C(NC(=O)CC(C)C)(Nc1sc(C)c(CC)c1C#N)C(F)(F)F (centres undefined)	-8	2	51*	5	-2	4	nt	nt
CCN1/C(=C\C=C(C(C)=O)C(C)=O)Sc2ccccc21	-94	81*	-82	78*	35*	-53	50*	9
Cc1ccc(C(=O)C(C)Oc2ccc3ccc(=O)oc3c2)cc1 (centres undefined)	1	1	-9	-1	9	-4	nt	nt
CCCCCCN1C=CC=C/C1=C/C=C(C#N)C#N	-13	41	-79	9	29*	-39	36*	8
CC(=O)Nc1c(I)c(C(=O)N[C@H]2C(O)O[C@H](CO)[C@@H](O)[C@@H]2O)c(I)c(N(C)C(C)=O)c1I (some centres undefined)	11	0	10	-5	3	4	nt	nt
Cn1nc(CC(=O)N2CCN(c3ccccc3)CC2)c2ccccc2c1=O	-1	0	2	8	9	-2	nt	nt
CC(=O)OCCn1c([N+](=O)[O-])cnc1C=[N+]([O-])C1CCCCC1	nt	2	-12	nt	nt	nt	nt	nt
CN(C)c1ccc(/C=C/c2nc3ccccc3c(=O)n2-c2ccc(C(=O)O)cc2)cc1	-498	22	-24	538*	131*	-115	134*	9
O=C(Nc1cc(C(=O)N2CCCC2)ccc1N1CCCC1)c1ccccc1F	-2	-1	3	2	0	3	nt	nt

Screening results deposited in PubChem BioAssay by several laboratories.
